Measured values reported in the supplement of paper PMC8728848.
This excerpt belongs to a sample that is enriched for the strongest signals.

Key:
Assay in all cases: glycan array binding signal (z-score within array); higher = stronger binding
Conditions in all cases: glycan notation: IUPAC condensed, linker removed
Gal4S6S(b1-4)GlcNAc = biological target: Gal4S6S(b1-4)GlcNAc
In short: (§1)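 From the Consortium for Functional Glycomics database, 3228 arrays were curated, keeping only those whose protein sequence was available. Binding is given as a within-array Z-score averaged across arrays sharing a protein sequence and across linkers. Negative Z-scores can be read as non-binding.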

Gal6S(b1-3)GlcNAc = biological target: Gal6S(b1-3)GlcNAc
In short: as §1

Gal6S(b1-3)GlcNAc6S = biological target: Gal6S(b1-3)GlcNAc6S
In short: as §1

Gal6S(b1-4)Glc = biological target: Gal6S(b1-4)Glc
In short: as §1

Gal6S(b1-4)Glc6S = biological target: Gal6S(b1-4)Glc6S
In short: as §1

Gal6S(b1-4)GlcNAc6S = biological target: Gal6S(b1-4)GlcNAc6S
In short: as §1

Glc(a1-4)Glc = biological target: Glc(a1-4)Glc
In short: as §1

[1] = biological target: GlcNAc(a1-4)Gal(b1-4)GalNAc
In short: as §1

[2] = biological target: GlcNAc(a1-4)Gal(b1-4)GlcNAc(b1-3)Gal(b1-4)GlcNAc(b1-3)Gal(b1-4)GlcNAc
In short: as §1

[3] = biological target: GlcNAc(a1-4)Gal(b1-4)GlcNAc(b1-3)Gal(b1-4)[Fuc(a1-3)]GlcNAc(b1-3)Gal(b1-4)[Fuc(a1-3)]GlcNAc
In short: as §1

[4] = biological target: GlcNAc(b1-2)[GlcNAc(b1-4)]Man(a1-3)[GlcNAc(b1-2)Man(a1-6)]Man(b1-4)GlcNAc(b1-4)GlcNAc
In short: as §1

[5] = biological target: GlcNAc(b1-3)Gal(b1-4)GlcNAc(b1-2)Man(a1-3)[GlcNAc(b1-3)Gal(b1-4)GlcNAc(b1-2)Man(a1-6)]Man(b1-4)GlcNAc(b1-4)[Fuc(a1-6)]GlcNAc
In short: as §1

[6] = biological target: GlcNAc(b1-3)Gal(b1-4)GlcNAc(b1-3)Gal(b1-4)GlcNAc(b1-2)Man(a1-3)[GlcNAc(b1-3)Gal(b1-4)GlcNAc(b1-3)Gal(b1-4)GlcNAc(b1-2)Man(a1-6)]Man(b1-4)GlcNAc(b1-4)[Fuc(a1-6)]GlcNAc
In short: as §1

[7] = biological target: GlcNAc(b1-3)Gal(b1-4)GlcNAc(b1-3)Gal(b1-4)GlcNAc(b1-3)Gal(b1-4)GlcNAc(b1-2)[GlcNAc(b1-3)Gal(b1-4)GlcNAc(b1-3)Gal(b1-4)GlcNAc(b1-3)Gal(b1-4)GlcNAc(b1-6)]Man(a1-6)[GlcNAc(b1-3)Gal(b1-4)GlcNAc(b1-3)Gal(b1-4)GlcNAc(b1-3)Gal(b1-4)GlcNAc(b1-2)Man(a1-3)]Man(b1-4)GlcNAc(b1-4)[Fuc(a1-6)]GlcNAc
In short: as §1

[8] = biological target: GlcNAc(b1-3)Gal(b1-4)GlcNAc(b1-3)Gal(b1-4)GlcNAc(b1-3)Gal(b1-4)GlcNAc(b1-3)Gal(b1-4)GlcNAc(b1-2)Man(a1-3)[GlcNAc(b1-3)Gal(b1-4)GlcNAc(b1-3)Gal(b1-4)GlcNAc(b1-3)Gal(b1-4)GlcNAc(b1-3)Gal(b1-4)GlcNAc(b1-2)Man(a1-6)]Man(b1-4)GlcNAc(b1-4)[Fuc(a1-6)]GlcNAc
In short: as §1

[9] = biological target: GlcNAc(b1-3)Gal(b1-4)GlcNAc(b1-6)[Gal(b1-3)]GalNAc
In short: as §1

GlcNAc(b1-3)Man = biological target: GlcNAc(b1-3)Man
In short: as §1

GlcNAc(b1-6)GalNAc = biological target: GlcNAc(b1-6)GalNAc
In short: as §1

[10] = biological target: Man(a1-2)Man(a1-2)Man(a1-6)[Man(a1-3)]Man
In short: as §1

[11] = biological target: Man(a1-2)Man(a1-3)[Man(a1-2)Man(a1-6)]Man
In short: as §1

[12] = biological target: Man(a1-2)Man(a1-3)[Man(a1-6)]Man(a1-6)[Man(a1-2)Man(a1-3)]Man(b1-4)GlcNAc(b1-4)GlcNAc
In short: as §1

Man(a1-6)Man = biological target: Man(a1-6)Man
In short: as §1

MurNAc(b1-4)GlcNAc = biological target: MurNAc(b1-4)GlcNAc
In short: as §1

[13] = biological target: Neu5Ac(a2-3)Gal(b1-3)[Fuc(a1-4)]GlcNAc(b1-3)Gal(b1-4)[Fuc(a1-3)]GlcNAc
In short: as §1

[14] = biological target: Neu5Ac(a2-3)Gal(b1-4)GlcNAc(b1-3)Gal(b1-3)GlcNAc
In short: as §1

[15] = biological target: Neu5Ac(a2-3)Gal(b1-4)GlcNAc(b1-6)GalNAc
In short: as §1

[16] = biological target: Neu5Ac(a2-3)Gal(b1-4)GlcNAc(b1-6)[Gal(b1-3)]GalNAc
In short: as §1

[17] = biological target: Neu5Ac(a2-3)[GalNAc(b1-4)]Gal(b1-4)GlcNAc
In short: as §1

[18] = biological target: Neu5Ac(a2-3)[GalNAc(b1-4)]Gal(b1-4)GlcNAc(b1-3)GalNAc
In short: as §1

[19] = biological target: Neu5Ac(a2-6)Gal(b1-4)GlcNAc(b1-2)Man(a1-3)[Neu5Ac(a2-6)Gal(b1-4)GlcNAc(b1-2)Man(a1-6)]Man(b1-4)GlcNAc(b1-4)GlcNAc
In short: as §1

[20] = biological target: Neu5Ac(a2-6)Gal(b1-4)GlcNAc(b1-3)GalNAc
In short: as §1

[21] = biological target: Neu5Ac(a2-6)Gal(b1-4)GlcNAc(b1-6)[Gal(b1-3)]GalNAc
In short: as §1

[22] = biological target: Neu5Ac9Ac(a2-3)Gal(b1-4)GlcNAc
In short: as §1

[23] = biological target: Neu5Gc(a2-3)Gal(b1-3)[Fuc(a1-4)]GlcNAc
In short: as §1

[24] = biological target: Neu5Gc(a2-3)Gal(b1-4)GlcNAc(b1-3)Gal(b1-4)GlcNAc(b1-2)Man(a1-3)[Neu5Gc(a2-3)Gal(b1-4)GlcNAc(b1-3)Gal(b1-4)GlcNAc(b1-2)Man(a1-6)]Man(b1-4)GlcNAc(b1-4)GlcNAc
In short: as §1

[25] = biological target: Neu5Gc(b2-6)Gal(b1-4)GlcNAc
In short: as §1

B1: SP16664B-bot-474-25-474 (Bacteroides ovatus) (protein)
chain: CEEDIEIGNKIDESSYLASTQLSGLLLDENTNKNSSVIELRNNEYSTNVVFRLSKLPQKGVDVQIAVEESYAAIYNTIHETDFEVFPAANVKIANNGTFVLAPDDKVTPSVKVTLTAFDGMEEDKTYIVPLTVTSSTEGVTFTETSKHMVLLVQDYRNKPNTNKGEDAVQTVLYFEVNDTNPLNALEFLTESGKYFFDHIVLFAANINWDPEKQRVYLANNENVQFLLDNNDKYLQPLRKAGMKIIISILGNHDEAGVAQLSDMGAREFARELAAYCRAYNLDGVAFDDEYSNSPDLSNPWLASPSAYAGSRLMYECKAVMPEKIVSLYNLGNMYSSSLQVIDGIEPGQYCDYAVADYGGAAGPGTGMTLKQCAGMSIELRRGSGNSSESTARSRKEAGYGYYMFFALDPSLYGSQVYRCQSVCKGLYDETLVYPSYYYKKNSTEREAIN
Gal4S6S(b1-4)GlcNAc
  glycan array binding signal (z-score): -0.008
Gal6S(b1-3)GlcNAc
  glycan array binding signal (z-score): 0.118
Gal6S(b1-3)GlcNAc6S
  glycan array binding signal (z-score): 0.522
Gal6S(b1-4)Glc
  glycan array binding signal (z-score): -0.453
Gal6S(b1-4)Glc6S
  glycan array binding signal (z-score): 0.797
Gal6S(b1-4)GlcNAc6S
  glycan array binding signal (z-score): -0.289
Glc(a1-4)Glc
  glycan array binding signal (z-score): -0.119
[1]
  glycan array binding signal (z-score): 0.293
[2]
  glycan array binding signal (z-score): -0.159
[3]
  glycan array binding signal (z-score): 4.58
[4]
  glycan array binding signal (z-score): 0.16
[5]
  glycan array binding signal (z-score): 0.352
[6]
  glycan array binding signal (z-score): 11.2
[7]
  glycan array binding signal (z-score): 0.018
[8]
  glycan array binding signal (z-score): 0.334
[9]
  glycan array binding signal (z-score): 1.57
GlcNAc(b1-3)Man
  glycan array binding signal (z-score): 0.501
GlcNAc(b1-6)GalNAc
  glycan array binding signal (z-score): -0.234
[10]
  glycan array binding signal (z-score): -0.417
[11]
  glycan array binding signal (z-score): -0.568
[12]
  glycan array binding signal (z-score): -0.368
Man(a1-6)Man
  glycan array binding signal (z-score): 0.198
MurNAc(b1-4)GlcNAc
  glycan array binding signal (z-score): -0.181
[13]
  glycan array binding signal (z-score): 0.654
[14]
  glycan array binding signal (z-score): -0.055
[15]
  glycan array binding signal (z-score): -0.362
[16]
  glycan array binding signal (z-score): -0.456
[17]
  glycan array binding signal (z-score): -0.21
[18]
  glycan array binding signal (z-score): 0.051
[19]
  glycan array binding signal (z-score): -0.081
[20]
  glycan array binding signal (z-score): -0.034
[21]
  glycan array binding signal (z-score): -0.15
[22]
  glycan array binding signal (z-score): -0.181
[23]
  glycan array binding signal (z-score): -0.071
[24]
  glycan array binding signal (z-score): -0.304
[25]
  glycan array binding signal (z-score): 0.041
